Test results published in PubChem BioAssay (EPA / NIEHS).
Activity calls are given as the source filed them. How the source made its calls: active means hit-call score of the fitted dose curve at least 0.9, where 1 is the maximum; inactive means score below 0.9.

Key:
[1] = read-out: Tissue Factor, F3 (gene 2152); experiment: BSK_CASM3C_TissueFactor: BioMAP Diversity Plus: CASM3C Assay for Tissue Factor Biomarker Activity (AID 2283052); conditions: primary human coronary artery smooth muscle cells; actives raise or lower the signal;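 further: cell surface tissue factor protein level read by ELISA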
[2] = read-out: Interferon-gamma inducible Protein 10 (IP10), CXCL10 (gene 3627); experiment: BSK_hDFCGF_IP10: BioMAP Diversity Plus: hDFCGF Assay for Interferon-gamma inducible Protein 10 (IP10) Biomarker Activity (AID 2283053); conditions: primary human foreskin fibroblasts; actives raise or lower the signal
How it was run: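 IP-10 levels, quantified by ELISA, are taken from human foreskin fibroblast cultures 24 h after chemical treatment, with DMSO serving as negative control and baseline for bidirectional analysis.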

[3] = read-out: Urokinase-type plasminogen activator receptor (uPAR), PLAUR (gene 5329); experiment: BSK_CASM3C_uPAR: BioMAP Diversity Plus: CASM3C Assay for Urokinase-type plasminogen activator receptor (uPAR) Biomarker Activity (AID 2283054); conditions: primary human coronary artery smooth muscle cells; actives raise or lower the signal;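 further: cell-surface uPAR protein level quantified by ELISA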
[4] = read-out: Vascular cell adhesion molecule 1 (VCAM1), VCAM1 (gene 7412); experiment: BSK_CASM3C_VCAM1: BioMAP Diversity Plus: CASM3C Assay for Vascular cell adhesion molecule 1 (VCAM1) Biomarker Activity (AID 2283055); conditions: primary human coronary artery smooth muscle cells; actives raise or lower the signal;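 further: VCAM-1 protein level quantified by ELISA on the cells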
[5] = read-out: Collagen III, COL3A1 (gene 1281); experiment: BSK_hDFCGF_CollagenIII: BioMAP Diversity Plus: hDFCGF Assay for Collagen III Biomarker Activity (AID 2283056); conditions: primary human foreskin fibroblasts; actives raise or lower the signal
How it was run: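 Human foreskin primary fibroblasts were exposed to test chemicals for 24 h, after which collagen III was quantified by ELISA. Activity was fitted bidirectionally against DMSO as negative control and baseline.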

[6] = read-out: Epidermal growth factor receptor (EGFR), EGFR (gene 1956); experiment: BSK_hDFCGF_EGFR: BioMAP Diversity Plus: hDFCGF Assay for Epidermal growth factor receptor (EGFR) Biomarker Activity (AID 2283057); conditions: primary human foreskin fibroblasts; actives raise or lower the signal
How it was run: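 Measured by ELISA: EGFR levels on primary human foreskin fibroblasts 24 h after chemical treatment, analysed relative to DMSO with bidirectional fitting.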

[7] = read-out: Interleukin-8 (IL8), CXCL8 (gene 3576); experiment: BSK_hDFCGF_IL8: BioMAP Diversity Plus: hDFCGF Assay for Interleukin-8 (IL8) Biomarker Activity (AID 2283058); conditions: primary human foreskin fibroblasts; actives raise or lower the signal
How it was run: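 hDFCGF human dermal fibroblasts; 24 h chemical exposure; IL-8 by ELISA; bidirectional curve fit vs DMSO baseline; gain or loss of signal scored.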

[8] = BSK_hDFCGF_Proliferation: Cell Proliferation Assessment in the BioMAP Diversity Plus: hDFCGF Assay (AID 2283059); conditions: primary human foreskin fibroblasts;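 further: curves fitted for both rise and fall of signal versus DMSO baseline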
How it was run: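 Total protein read at 560 nm after 0.1% SRB staining of TCA-fixed human skin fibroblasts, […]. Activity is fitted in both directions relative to DMSO as baseline.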

[9] = read-out: Macrophage colony-stimulating factor (MCSF), CSF1 (gene 1435); experiment: BSK_hDFCGF_MCSF: BioMAP Diversity Plus: hDFCGF Assay for Macrophage colony-stimulating factor (MCSF) Biomarker Activity (AID 2283060); conditions: primary human foreskin fibroblasts; actives raise or lower the signal
How it was run: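 Human foreskin primary fibroblasts were treated with test chemical for 24 h, and M-CSF was then measured by ELISA. Data were fitted bidirectionally against DMSO as the negative control and activity baseline.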

[10] = BSK_hDFCGF_SRB: Viability Assessment in the BioMAP Diversity Plus: hDFCGF Assay (AID 2283061); conditions: primary human foreskin fibroblasts;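 further: cells exposed to compound for 24 h before the read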
How it was run: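 Human foreskin primary fibroblasts were treated with compound and assessed 24 h after dosing. Total protein was measured by sulforhodamine B staining (0.1% SRB after 10% TCA fixation, 560 nm read) as a cytotoxicity marker, with bidirectional fitting against DMSO baseline.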

[11] = read-out: Monokine induced gamma interferon (MIG), CXCL9 (gene 4283); experiment: BSK_hDFCGF_MIG: BioMAP Diversity Plus: hDFCGF Assay for Monokine induced gamma interferon (MIG) Biomarker Activity (AID 2283063); conditions: primary human foreskin fibroblasts; actives raise or lower the signal
How it was run: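 ELISA read-out of MIG from primary human dermal fibroblasts 24 h post-dosing. Gain or loss of signal fitted bidirectionally, DMSO as baseline.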

[12] = read-out: Matrix Metallopeptidase 1 (MMP1), MMP1 (gene 4312); experiment: BSK_hDFCGF_MMP1: BioMAP Diversity Plus: hDFCGF Assay for Matrix Metallopeptidase 1 (MMP1) Biomarker Activity (AID 2283064); conditions: primary human foreskin fibroblasts; actives raise or lower the signal
How it was run: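 hDFCGF primary fibroblasts (human foreskin); chemical added; 24 h; MMP1 by ELISA; bidirectional fit vs DMSO.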

[13] = read-out: Vascular cell adhesion molecule 1 (VCAM1), VCAM1 (gene 7412); experiment: BSK_hDFCGF_VCAM1: BioMAP Diversity Plus: hDFCGF Assay for Vascular cell adhesion molecule 1 (VCAM1) Biomarker Activity (AID 2283065); conditions: primary human foreskin fibroblasts; actives raise or lower the signal
How it was run: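 Primary human foreskin fibroblasts (hDFCGF system) were dosed with chemical and VCAM-1 was measured by ELISA 24 h later. Bidirectional curve fitting used DMSO as negative control and activity baseline.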

[14] = read-out: Plasminogen activator inhibitor-1 (PAI1), SERPINE1 (gene 5054); experiment: BSK_hDFCGF_PAI1: BioMAP Diversity Plus: hDFCGF Assay for Plasminogen activator inhibitor-1 (PAI1) Biomarker Activity (AID 2283066); conditions: primary human foreskin fibroblasts; actives raise or lower the signal
How it was run: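 PAI-1 levels, determined by ELISA, served as the endpoint in human foreskin fibroblast cultures exposed to compound for 24 h, with DMSO as baseline.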

[15] = read-out: Intercellular Adhesion Molecule 1 (ICAM1), ICAM1 (gene 3383); experiment: BSK_KF3CT_ICAM1: BioMAP Diversity Plus: KF3CT Assay for Intercellular Adhesion Molecule 1 (ICAM1) Biomarker Activity (AID 2283067); conditions: primary human keratinocytes with fibroblasts; actives raise or lower the signal
How it was run: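 Human keratinocyte plus foreskin fibroblast primary co-culture was exposed to chemical for 24 h. ICAM-1 was then quantified by ELISA, and the data were fit bidirectionally against DMSO as the negative control and baseline.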

[16] = read-out: Interferon-gamma inducible Protein 10 (IP10), CXCL10 (gene 3627); experiment: BSK_KF3CT_IP10: BioMAP Diversity Plus: KF3CT Assay for Interferon-gamma inducible Protein 10 (IP10) Biomarker Activity (AID 2283068); conditions: primary human keratinocytes with fibroblasts; actives raise or lower the signal
How it was run: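 Human keratinocyte plus foreskin fibroblast primary co-culture exposed to test chemical for 24 h; IP-10 measured by ELISA. Concentration-response fitted bidirectionally against DMSO control as baseline.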

[17] = BSK_KF3CT_SRB: Viability Assessment in the BioMAP Diversity Plus: KF3CT Assay (AID 2283069); conditions: primary human keratinocytes with fibroblasts;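 further: fitted for both signal gain and loss against DMSO baseline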
How it was run: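 Keratinocytes co-cultured with foreskin fibroblasts (human primary); chemical added, 24 h; fix 10% TCA, stain 0.1% SRB, A560. Bidirectional fit vs DMSO.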

[18] = read-out: Interleukin-1 alpha (IL1a), IL1A (gene 3552); experiment: BSK_KF3CT_IL1a: BioMAP Diversity Plus: KF3CT Assay for Interleukin-1 alpha (IL1a) Biomarker Activity (AID 2283070); conditions: primary human keratinocytes with fibroblasts; actives raise or lower the signal
How it was run: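 Chemicals were dosed onto co-cultured human keratinocytes and foreskin fibroblasts, IL-1a was quantified by ELISA at 24 h, and activity was fitted in both directions relative to DMSO controls.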

[19] = read-out: TIMP metallopeptidase inhibitor 2 (TIMP2), TIMP2 (gene 7077); experiment: BSK_KF3CT_TIMP2: BioMAP Diversity Plus: KF3CT Assay for TIMP metallopeptidase inhibitor 2 (TIMP2) Biomarker Activity (AID 2283071); conditions: primary human keratinocytes with fibroblasts; actives raise or lower the signal
How it was run: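 Keratinocyte–fibroblast co-culture, 24 h exposure; TIMP-2 ELISA, DMSO-normalised bidirectional fit. Parallel SRB (0.1%, TCA-fixed, 560 nm) total-protein staining gauges cytotoxicity.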

[20] = read-out: TIMP metallopeptidase inhibitor 1 (TIMP1), TIMP1 (gene 7076); experiment: BSK_hDFCGF_TIMP1: BioMAP Diversity Plus: hDFCGF Assay for TIMP metallopeptidase inhibitor 1 (TIMP1) Biomarker Activity (AID 2283062); conditions: primary human foreskin fibroblasts; actives raise or lower the signal
How it was run: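 Primary human foreskin fibroblasts in the hDFCGF system were dosed with compound for 24 h, then TIMP-1 was measured by ELISA. Activity was fitted bidirectionally relative to DMSO control; parallel SRB staining assessed cytotoxicity.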

Measured: AC50

C=CC/C=C/C/C=C/C/C=C/C
active: [12] 0.016 µM | [14] 0.141 µM
not listed: [20]
inactive: all other assays above

O[Si](c1ccccc1)(c1ccccc1)c1ccccc1
active: [5] 7.56 µM | [8] 20 µM | [9] 5.61 µM | [10] 5.35 µM | [14] 5.43 µM | [19] 10.3 µM
not listed: [20]
inactive: all other assays above

FC(F)(F)C(F)(F)C(F)(F)C(F)(F)C(F)(F)C(F)(F)CC1CO1 (centres undefined)
not listed: [17] | [20]
inactive: all other assays above

FC(F)(F)C(F)(F)C(F)(F)N(C(F)(F)C(F)(F)C(F)(F)F)C(F)(F)C(F)(F)C(F)(F)F
not listed: [17]
inactive: all other assays above

O=C(O)C(F)(F)C(F)(F)F
not listed: [17]
inactive: all other assays above
